In the supplement of paper PMC11732987, “Enantioselective OTUD7B fragment discovery through chemoproteomics screening and high-throughput optimisation” (Communications Chemistry, 2025):

Tests used:
Test in all cases: log2 ratio of Biotin-Ahx-Ub-VS probe labelling (fragment/DMSO); higher = less target engagement (more negative = stronger competition), active = hit call of the paper (q ≤ 0.05, log2 ratio ≤ -1)
Conditions in all cases: compound concentration: 200 uM; treatment time: 3 h
[1] = biological target: T1, USP42 (UniProt Q9H9J4)
T1 sequence (whole entry): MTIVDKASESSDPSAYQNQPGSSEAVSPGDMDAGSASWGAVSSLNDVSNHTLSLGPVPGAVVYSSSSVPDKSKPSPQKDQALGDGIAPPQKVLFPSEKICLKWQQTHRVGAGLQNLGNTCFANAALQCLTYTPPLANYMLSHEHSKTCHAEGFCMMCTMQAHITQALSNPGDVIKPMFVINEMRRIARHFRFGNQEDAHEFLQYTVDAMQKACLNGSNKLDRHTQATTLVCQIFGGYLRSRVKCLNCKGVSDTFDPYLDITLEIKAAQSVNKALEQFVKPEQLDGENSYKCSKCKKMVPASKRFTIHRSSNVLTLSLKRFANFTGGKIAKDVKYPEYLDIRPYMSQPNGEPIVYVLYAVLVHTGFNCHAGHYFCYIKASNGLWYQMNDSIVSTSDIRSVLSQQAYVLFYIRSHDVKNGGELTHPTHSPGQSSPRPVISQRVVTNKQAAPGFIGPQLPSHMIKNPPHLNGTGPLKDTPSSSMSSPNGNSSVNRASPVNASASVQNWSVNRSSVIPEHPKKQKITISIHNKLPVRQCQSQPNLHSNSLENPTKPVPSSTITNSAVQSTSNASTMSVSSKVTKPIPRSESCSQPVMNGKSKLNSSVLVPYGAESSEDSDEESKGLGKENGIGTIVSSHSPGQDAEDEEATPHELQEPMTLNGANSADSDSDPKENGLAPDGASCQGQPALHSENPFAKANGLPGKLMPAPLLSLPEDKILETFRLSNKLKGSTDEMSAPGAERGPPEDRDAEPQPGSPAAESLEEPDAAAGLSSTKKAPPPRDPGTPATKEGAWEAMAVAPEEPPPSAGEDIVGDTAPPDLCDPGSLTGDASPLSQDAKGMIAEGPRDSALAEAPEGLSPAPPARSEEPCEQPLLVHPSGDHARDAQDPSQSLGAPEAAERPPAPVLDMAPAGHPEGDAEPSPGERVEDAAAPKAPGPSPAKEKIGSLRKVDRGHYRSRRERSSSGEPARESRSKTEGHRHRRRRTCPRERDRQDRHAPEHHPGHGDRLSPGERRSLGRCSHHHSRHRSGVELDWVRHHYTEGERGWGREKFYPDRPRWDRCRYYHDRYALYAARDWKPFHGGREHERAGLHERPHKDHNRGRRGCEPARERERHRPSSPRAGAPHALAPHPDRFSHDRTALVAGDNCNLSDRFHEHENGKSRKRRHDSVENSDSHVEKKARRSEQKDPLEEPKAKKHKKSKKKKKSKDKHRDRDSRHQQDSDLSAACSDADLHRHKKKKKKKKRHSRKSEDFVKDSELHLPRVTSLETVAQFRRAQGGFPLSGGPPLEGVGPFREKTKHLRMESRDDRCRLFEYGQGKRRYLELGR
How it was run: (§1)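 Labelled DUBs from HEK293T lysate were NeutrAvidin-enriched, digested with LysC and trypsin, and run by diaPASEF LC-MS/MS. Before that, each 495 µg sample in Tris/CHAPS/IGEPAL buffer with protease inhibitors was treated in triplicate with fragment at 200 µM or vehicle for 3 h, then with Biotin-Ahx-Ub-VS at 0.5 µM final for 1 h. Values are average log2 ratios of fragment over vehicle by unpaired t-test, based on global-median-normalised Spectronaut label-free quantities from proteins with ≥2 unique peptides.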

[2] = biological target: USP46 (UniProt P62068)
Sequence of USP46 (P62068 whole entry): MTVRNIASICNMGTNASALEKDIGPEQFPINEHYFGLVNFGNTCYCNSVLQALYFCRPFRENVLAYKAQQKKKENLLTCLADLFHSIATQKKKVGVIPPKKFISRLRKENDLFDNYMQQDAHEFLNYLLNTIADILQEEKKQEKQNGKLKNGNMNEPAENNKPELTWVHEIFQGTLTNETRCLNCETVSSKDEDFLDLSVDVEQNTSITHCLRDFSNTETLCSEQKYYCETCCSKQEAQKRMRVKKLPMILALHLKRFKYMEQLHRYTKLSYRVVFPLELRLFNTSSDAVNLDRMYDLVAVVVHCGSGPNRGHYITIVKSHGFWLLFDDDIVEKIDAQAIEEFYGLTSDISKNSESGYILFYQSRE
How it was run: as §1

[3] = biological target: T2, USP47 (UniProt Q96K76)
T2 sequence (whole entry): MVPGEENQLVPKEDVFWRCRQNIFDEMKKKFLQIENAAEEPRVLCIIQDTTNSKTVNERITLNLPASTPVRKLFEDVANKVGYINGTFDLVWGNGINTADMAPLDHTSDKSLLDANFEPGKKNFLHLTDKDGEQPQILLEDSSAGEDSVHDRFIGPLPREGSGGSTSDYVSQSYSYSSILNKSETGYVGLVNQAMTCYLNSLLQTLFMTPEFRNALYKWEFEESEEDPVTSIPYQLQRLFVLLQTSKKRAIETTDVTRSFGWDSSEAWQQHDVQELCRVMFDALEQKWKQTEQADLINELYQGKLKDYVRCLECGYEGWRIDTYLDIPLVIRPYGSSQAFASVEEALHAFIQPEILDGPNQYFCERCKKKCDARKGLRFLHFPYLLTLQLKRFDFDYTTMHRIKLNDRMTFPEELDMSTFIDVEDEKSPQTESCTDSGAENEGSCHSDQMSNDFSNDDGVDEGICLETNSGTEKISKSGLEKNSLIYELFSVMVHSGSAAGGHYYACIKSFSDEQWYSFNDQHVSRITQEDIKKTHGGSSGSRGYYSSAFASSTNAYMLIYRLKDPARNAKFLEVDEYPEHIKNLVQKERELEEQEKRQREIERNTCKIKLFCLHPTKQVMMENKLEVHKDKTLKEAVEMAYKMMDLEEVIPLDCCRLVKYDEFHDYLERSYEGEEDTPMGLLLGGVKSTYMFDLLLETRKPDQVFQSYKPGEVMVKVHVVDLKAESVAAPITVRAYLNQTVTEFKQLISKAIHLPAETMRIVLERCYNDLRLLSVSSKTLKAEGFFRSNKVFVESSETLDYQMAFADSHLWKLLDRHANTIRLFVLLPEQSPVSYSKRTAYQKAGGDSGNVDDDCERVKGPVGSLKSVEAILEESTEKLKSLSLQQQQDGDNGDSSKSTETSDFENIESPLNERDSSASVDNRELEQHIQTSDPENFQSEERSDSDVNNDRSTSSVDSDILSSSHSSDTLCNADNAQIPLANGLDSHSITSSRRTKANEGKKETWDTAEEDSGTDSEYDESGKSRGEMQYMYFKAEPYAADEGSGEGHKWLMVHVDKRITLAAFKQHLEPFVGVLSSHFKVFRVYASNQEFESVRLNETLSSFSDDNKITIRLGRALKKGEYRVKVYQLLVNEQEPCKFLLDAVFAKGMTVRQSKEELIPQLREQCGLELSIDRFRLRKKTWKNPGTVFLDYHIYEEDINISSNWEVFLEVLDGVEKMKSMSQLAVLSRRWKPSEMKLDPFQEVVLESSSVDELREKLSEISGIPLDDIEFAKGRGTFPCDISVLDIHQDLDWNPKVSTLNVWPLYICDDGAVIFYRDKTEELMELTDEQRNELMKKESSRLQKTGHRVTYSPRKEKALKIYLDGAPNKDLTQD
How it was run: as §1

[4] = biological target: T3, USP48 (UniProt Q86UV5)
T3 sequence (whole entry): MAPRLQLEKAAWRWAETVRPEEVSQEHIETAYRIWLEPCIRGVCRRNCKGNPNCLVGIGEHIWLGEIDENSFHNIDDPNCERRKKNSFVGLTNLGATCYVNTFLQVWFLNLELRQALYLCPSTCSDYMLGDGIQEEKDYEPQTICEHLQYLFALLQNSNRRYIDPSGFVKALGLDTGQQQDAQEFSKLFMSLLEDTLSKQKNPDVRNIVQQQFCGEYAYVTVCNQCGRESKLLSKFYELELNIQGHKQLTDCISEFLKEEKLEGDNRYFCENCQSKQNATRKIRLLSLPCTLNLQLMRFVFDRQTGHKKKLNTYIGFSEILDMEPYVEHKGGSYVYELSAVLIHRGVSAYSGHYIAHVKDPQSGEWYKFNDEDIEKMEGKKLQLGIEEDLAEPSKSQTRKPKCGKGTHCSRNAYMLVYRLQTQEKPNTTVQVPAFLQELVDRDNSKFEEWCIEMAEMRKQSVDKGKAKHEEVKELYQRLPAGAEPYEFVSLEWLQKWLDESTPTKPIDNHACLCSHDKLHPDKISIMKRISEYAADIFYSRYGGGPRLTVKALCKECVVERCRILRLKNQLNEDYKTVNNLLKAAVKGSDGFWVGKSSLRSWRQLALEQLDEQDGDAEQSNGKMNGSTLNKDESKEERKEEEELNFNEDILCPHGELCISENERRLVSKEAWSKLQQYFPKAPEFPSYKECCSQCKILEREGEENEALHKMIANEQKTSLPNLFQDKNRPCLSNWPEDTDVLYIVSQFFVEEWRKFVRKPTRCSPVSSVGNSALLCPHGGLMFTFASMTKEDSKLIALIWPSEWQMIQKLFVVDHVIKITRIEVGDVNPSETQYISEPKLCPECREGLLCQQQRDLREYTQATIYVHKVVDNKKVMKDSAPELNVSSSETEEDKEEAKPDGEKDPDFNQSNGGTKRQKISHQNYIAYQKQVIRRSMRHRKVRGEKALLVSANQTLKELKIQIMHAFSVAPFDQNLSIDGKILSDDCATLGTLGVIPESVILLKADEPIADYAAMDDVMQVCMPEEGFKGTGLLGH
How it was run: as §1

[5] = biological target: T4, USP5 (UniProt P45974)
T4 sequence (whole entry): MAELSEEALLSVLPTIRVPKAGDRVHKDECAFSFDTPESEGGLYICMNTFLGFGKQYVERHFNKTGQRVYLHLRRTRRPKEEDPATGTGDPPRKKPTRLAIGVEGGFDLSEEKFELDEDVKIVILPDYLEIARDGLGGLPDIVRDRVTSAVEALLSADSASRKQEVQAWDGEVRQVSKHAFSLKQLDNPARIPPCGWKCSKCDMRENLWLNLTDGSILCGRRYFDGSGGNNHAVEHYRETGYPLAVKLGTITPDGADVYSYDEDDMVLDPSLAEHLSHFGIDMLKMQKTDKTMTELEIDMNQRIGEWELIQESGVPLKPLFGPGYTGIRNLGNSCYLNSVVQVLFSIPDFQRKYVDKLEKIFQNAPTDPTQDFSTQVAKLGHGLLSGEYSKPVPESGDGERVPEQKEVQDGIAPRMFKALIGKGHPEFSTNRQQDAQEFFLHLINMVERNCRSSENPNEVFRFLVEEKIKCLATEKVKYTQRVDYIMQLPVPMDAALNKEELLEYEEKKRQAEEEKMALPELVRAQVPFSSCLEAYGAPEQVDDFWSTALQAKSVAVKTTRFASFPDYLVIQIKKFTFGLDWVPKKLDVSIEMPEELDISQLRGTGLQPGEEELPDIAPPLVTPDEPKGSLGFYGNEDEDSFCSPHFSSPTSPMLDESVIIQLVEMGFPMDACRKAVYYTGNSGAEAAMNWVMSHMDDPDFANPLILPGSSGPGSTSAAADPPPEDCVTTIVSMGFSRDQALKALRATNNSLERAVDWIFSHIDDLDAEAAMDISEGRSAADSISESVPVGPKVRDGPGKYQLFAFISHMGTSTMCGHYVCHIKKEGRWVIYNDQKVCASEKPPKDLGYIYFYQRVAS
How it was run: as §1

[6] = biological target: USP54 (UniProt Q70EL1)
Sequence of USP54 (Q70EL1 whole entry): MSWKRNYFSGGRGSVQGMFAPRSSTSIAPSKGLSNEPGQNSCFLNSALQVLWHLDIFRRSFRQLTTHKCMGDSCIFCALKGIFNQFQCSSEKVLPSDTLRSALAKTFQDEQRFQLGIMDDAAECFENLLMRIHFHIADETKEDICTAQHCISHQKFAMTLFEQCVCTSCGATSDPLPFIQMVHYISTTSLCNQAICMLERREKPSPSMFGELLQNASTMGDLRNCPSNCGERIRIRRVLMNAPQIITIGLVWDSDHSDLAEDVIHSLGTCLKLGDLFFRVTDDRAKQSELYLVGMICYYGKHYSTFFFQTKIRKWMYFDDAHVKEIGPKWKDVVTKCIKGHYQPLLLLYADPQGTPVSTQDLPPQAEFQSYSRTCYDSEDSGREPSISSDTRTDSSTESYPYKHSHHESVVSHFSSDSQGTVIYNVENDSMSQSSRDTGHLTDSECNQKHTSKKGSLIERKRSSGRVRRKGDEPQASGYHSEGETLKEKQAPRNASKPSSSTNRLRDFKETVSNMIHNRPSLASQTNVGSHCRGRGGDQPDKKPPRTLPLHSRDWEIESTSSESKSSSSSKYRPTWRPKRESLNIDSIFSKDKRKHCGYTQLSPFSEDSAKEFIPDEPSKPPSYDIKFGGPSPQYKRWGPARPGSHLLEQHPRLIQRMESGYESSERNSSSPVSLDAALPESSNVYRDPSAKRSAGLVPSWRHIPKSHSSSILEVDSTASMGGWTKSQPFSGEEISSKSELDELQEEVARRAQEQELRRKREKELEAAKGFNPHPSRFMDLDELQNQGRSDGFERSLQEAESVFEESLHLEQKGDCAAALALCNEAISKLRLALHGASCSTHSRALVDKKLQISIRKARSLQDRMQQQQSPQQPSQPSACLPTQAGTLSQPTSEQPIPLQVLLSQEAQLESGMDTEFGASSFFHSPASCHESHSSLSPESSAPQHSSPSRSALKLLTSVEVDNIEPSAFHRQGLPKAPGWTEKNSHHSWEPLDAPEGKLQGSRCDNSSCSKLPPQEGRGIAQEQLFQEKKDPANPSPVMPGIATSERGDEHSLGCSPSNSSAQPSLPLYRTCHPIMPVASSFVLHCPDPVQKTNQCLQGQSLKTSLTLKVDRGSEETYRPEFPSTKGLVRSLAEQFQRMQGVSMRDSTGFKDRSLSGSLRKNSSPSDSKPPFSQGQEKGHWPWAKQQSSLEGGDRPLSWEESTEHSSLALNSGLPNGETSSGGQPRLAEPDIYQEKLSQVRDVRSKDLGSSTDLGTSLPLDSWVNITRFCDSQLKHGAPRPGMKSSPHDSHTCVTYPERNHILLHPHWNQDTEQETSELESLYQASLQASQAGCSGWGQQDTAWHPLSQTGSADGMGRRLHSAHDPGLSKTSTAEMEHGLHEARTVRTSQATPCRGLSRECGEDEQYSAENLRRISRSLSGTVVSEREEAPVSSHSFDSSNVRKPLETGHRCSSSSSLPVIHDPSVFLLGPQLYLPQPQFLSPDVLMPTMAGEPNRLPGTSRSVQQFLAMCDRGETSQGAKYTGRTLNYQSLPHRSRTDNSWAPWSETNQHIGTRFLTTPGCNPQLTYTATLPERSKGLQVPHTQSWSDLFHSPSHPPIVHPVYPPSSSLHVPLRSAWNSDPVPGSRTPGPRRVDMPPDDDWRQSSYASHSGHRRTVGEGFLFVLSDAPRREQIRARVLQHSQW
How it was run: as §1

[7] = biological target: USP7 (UniProt Q93009)
Sequence of USP7 (Q93009 whole entry, looked up): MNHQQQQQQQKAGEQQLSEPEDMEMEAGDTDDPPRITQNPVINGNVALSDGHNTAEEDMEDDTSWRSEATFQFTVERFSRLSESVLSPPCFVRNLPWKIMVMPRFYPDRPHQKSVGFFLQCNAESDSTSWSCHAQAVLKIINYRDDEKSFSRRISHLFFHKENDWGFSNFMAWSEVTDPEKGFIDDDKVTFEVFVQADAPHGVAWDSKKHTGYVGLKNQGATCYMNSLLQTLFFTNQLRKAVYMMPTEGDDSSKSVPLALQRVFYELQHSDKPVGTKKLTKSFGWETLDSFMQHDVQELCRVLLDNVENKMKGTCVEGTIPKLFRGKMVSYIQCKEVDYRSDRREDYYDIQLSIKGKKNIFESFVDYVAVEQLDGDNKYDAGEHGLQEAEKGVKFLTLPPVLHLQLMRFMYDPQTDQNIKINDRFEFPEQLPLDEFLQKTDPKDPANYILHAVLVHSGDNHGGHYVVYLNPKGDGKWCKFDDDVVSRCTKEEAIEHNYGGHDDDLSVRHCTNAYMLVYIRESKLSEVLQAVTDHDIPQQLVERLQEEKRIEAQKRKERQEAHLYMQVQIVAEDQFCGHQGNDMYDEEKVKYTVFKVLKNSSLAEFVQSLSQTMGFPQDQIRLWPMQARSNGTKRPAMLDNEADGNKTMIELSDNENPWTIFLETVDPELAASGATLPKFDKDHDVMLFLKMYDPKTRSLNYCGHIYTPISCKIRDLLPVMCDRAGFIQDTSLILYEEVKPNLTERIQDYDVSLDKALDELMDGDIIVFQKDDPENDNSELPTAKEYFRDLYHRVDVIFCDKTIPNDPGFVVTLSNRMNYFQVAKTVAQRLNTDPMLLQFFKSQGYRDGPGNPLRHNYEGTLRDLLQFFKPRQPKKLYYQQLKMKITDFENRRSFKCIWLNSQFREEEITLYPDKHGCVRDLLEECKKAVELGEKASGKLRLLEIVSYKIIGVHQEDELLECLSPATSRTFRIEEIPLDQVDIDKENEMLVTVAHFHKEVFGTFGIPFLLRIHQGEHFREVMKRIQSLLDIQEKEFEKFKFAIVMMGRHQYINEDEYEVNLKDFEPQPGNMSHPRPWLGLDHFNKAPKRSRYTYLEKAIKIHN
How it was run: as §1

[8] = biological target: T5, USP8 (UniProt P40818)
T5 sequence (whole entry): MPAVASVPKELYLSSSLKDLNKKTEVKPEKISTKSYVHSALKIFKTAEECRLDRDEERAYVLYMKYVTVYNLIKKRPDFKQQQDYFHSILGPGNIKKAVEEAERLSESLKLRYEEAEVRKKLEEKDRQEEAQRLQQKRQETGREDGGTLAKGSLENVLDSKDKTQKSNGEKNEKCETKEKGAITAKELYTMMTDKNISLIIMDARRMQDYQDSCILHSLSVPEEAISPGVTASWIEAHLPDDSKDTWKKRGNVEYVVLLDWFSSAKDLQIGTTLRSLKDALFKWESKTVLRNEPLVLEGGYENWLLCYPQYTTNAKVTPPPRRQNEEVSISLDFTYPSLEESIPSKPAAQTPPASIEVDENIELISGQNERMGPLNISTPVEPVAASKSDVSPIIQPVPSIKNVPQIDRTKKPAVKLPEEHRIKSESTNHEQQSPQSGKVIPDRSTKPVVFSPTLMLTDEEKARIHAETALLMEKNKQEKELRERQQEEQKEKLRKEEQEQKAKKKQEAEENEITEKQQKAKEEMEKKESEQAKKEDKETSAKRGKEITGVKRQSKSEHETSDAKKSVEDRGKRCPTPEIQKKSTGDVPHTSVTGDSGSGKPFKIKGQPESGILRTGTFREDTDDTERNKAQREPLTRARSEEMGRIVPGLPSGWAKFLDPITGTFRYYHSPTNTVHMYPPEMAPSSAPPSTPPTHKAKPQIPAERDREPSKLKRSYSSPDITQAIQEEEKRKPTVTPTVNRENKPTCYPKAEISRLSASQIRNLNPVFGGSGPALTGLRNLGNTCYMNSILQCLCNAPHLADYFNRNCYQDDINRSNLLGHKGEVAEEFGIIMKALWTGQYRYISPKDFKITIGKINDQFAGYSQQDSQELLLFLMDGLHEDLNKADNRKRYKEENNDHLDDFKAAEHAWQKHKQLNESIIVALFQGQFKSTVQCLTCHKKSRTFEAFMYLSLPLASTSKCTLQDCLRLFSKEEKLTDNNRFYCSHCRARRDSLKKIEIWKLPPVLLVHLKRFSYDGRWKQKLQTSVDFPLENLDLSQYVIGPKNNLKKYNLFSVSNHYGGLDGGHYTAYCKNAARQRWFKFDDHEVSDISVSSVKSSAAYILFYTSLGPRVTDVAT
How it was run: as §1

Measured: log2 ratio of Biotin-Ahx-Ub-VS probe labelling

O=C(CCl)Nc1nnc(CC(F)(F)F)o1
inactive: [1] -0.117 | [2] 0.083 | [3] 0.172 | [4] -0.236 | [5] 0.0095 | [6] 0.782 | [7] -0.136 | [8] -0.263
